The full list was thinned out, with hits kept by preference.
ST2 inh: blocks human ST2 binding to IL-33 | inhibition, % for hits at 17 µM | 78,000 tested, 2.3% active | AlphaLISA ST2-Fc/biotin-IL-33 interaction, 1 h | AID 1259354; in the data active means inhibition above about 30%
Target sequence (Q01638 whole entry, looked up): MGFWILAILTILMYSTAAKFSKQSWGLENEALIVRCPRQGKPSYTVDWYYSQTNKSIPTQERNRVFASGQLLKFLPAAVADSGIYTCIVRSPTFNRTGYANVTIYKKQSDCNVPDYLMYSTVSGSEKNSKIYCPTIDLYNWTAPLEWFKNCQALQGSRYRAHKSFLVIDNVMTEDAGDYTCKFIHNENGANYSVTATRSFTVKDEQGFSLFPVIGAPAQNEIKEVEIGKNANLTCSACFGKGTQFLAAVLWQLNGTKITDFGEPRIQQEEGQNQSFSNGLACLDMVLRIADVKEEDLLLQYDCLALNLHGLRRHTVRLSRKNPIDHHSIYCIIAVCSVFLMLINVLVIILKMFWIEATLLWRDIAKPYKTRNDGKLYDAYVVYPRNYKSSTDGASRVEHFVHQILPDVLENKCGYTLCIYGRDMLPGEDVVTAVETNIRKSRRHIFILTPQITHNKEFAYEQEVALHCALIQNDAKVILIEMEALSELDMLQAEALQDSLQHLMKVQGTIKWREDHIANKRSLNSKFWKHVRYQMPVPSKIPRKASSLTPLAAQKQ
Numbers without * were called inactive; i = inactive; ! = not confirmed by another sample.

SMILES	ST2 inh
CC(=O)N1CCC(N2CC[C@H](c3nc4ccccc4[nH]3)C2)CC1	i
[N-]=C=C1C(=O)N(CCc2ccccc2)C(=O)[C@H]([n+]2ccccc2)[C@H]1c1ccc(Cl)cc1	34%*
N#C/C(=C\c1ccc([N+](=O)[O-])cc1)c1nc(-c2ccc3c(c2)OCO3)cs1	i
Cc1ccc(Nc2cc(C)nc(Nc3ccc(NC(=O)c4ccc(Br)cc4)cc3)n2)cc1	i
O=C(CN1C(=O)/C(=C\c2ccc(C(F)(F)F)cc2)Sc2ccccc21)N1CCCC1	30%*
O=C(Cn1cnc2c(oc3ccccc32)c1=O)Nc1ccc(Br)cc1	i
Cc1ccc(C(=O)N2CCc3c(c(C(=O)N4CCNC(=O)C4)nn3CCCc3ccccc3)C2)s1	30%*
COc1cc(NC(=O)N[C@H]2CO[C@H]3[C@@H]2OC[C@@H]3Nc2nccc(-c3cccs3)n2)cc(OC)c1	i
Cn1c(=NC(=O)c2ccc(S(=O)(=O)N3CCOCC3)cc2)sc2c3ccccc3ccc21	i
CSc1nc(-c2cccs2)nc2c1c(=O)n(C)c(=O)n2C	i
C=CCOc1ccc(Cl)cc1/C=C(\C#N)c1nc2ccccc2[nH]1	i
COc1ccc(N2CN=c3s/c(=C\c4ccc(OC)c(OC)c4)c(=O)n3C2)cc1	35%*
CC(=O)Nc1ccc(Nc2nc(C)cc(Nc3ccc(C)cc3)n2)cc1	i
CCOC(=O)c1c(C)n(C)c2ccc(OC(=O)c3cccc(Cl)c3)cc12	i
CC(=O)c1c(C)oc2c(Br)cc(NS(=O)(=O)c3ccccc3)cc12	i
O=S(=O)(c1ccc(-c2ccccc2)cc1)N1CCSC1c1ccccc1 (stereo not drawn)	i
COc1ccc(NS(=O)(=O)c2ccc3[nH]c(=O)c(=O)[nH]c3c2)c(OC)c1	i
Cc1ccn2c(NC3CCCC3)c(-c3ccccn3)nc2c1	38%*
COc1cc(C2NC(=O)C(C)S2)cc(OC)c1OC (stereo not drawn)	i
Cc1ccc(N2C(=O)C3C4C=CC(O4)C3C2=O)cc1[N+](=O)[O-] (stereo not drawn)	i
Cc1cc(C(=O)O)c2ccccc2n1	i
O=C(CN1C(=O)S/C(=C/c2ccccc2)C1=O)Nc1ccccc1Cl	i
Cc1ccc(N=c2oc3ccc(Br)cc3cc2C(N)=O)cc1	i
O=C1c2c(O)cc(O)cc2OC(c2ccc(O)c(O)c2)C1O (stereo not drawn)	i
CNC(=O)C(C)N(C)Cc1nnc(CC2CCNCC2)n1-c1ccccc1 (stereo not drawn)	30%*
SMILES	ST2 inh
COc1ccc(C2C3=C(CC(C)(C)CC3=O)Nc3nc(SCc4ccccc4)nn32)cc1 (stereo not drawn)	i
CC1=NN(c2ccc(Cl)c(C(=O)O)c2)C(=O)/C1=C\c1ccc(OCc2ccccc2)cc1	i
C=CCOc1ccc(C=Nc2ccc(Cl)cc2)cc1	i
COc1ccc(F)c(-c2ncccc2C(=O)N2C[C@H]3CC[C@@H]2C3)c1	i
CC(=O)CSc1nc(-c2cccs2)cc(C(F)(F)F)c1C#N	i
CC1(C)CC(=O)C2=C(C1)Nc1nc(SCc3ccccc3)nn1C2c1ccc(O)cc1 (stereo not drawn)	i
CC(=O)N1CCC(N2C[C@H](O)C[C@H]2c2nc(-c3ccc4c(c3)OCO4)no2)CC1	42%*
Cc1ccc2[nH]c(CNC(C)c3cnn(-c4cccc(F)c4)c3C)c(C)c2c1 (stereo not drawn)	32%*
CCc1ccc(NC(=O)C(=O)NCCN2CCN(C(=O)c3ccc(OC)c(OC)c3)CC2)cc1	i
COc1ccc(C=C2C(=O)OC(C)(C(C)(C)C)OC2=O)cc1OC (stereo not drawn)	i
CC1CC(C)CN(S(=O)(=O)c2ccc(C(=O)Nc3sc4c(c3C#N)CCCC4)cc2)C1 (stereo not drawn)	i
COc1ccccc1N1CCN(CC[C@H]2CN(C(=O)N3CCOCC3)CC[C@H]2CC(=O)O)CC1	33%*
COc1ccccc1N1CCN([C@@H]2[C@H](O)[C@H](CO)O[C@@H]2CNS(=O)(=O)c2ccc(C)cc2)CC1	73%*
COc1ccc(Nc2cc(C)nc3c(C)c(C)ccc23)cc1	i
O=C(NC1CCCCC1)c1ccc(Cl)cc1	i
CCC(=O)c1cc2c(cc1NC(=O)c1cccc(Cl)c1)OCCO2	i
Cc1nc(CCC(=O)N2CCCC3(C=Cc4ccccc4O3)CC2)n[nH]1 (stereo not drawn)	i
O=C(NCCO)C12CC3CCC(CC(C3)C1)C2	i
Cc1cccc(Cc2c(C)nc3nc(SCC(=O)NCCC(C)C)nn3c2C)c1	i
Cc1c(Cl)cccc1N1C(=O)CSC1c1ccc([N+](=O)[O-])cc1 (stereo not drawn)	i
O=C1c2ccccc2-c2n[nH]c3cccc1c23	i
CC(C)(C)n1nc2c(c1NC(=O)Cc1ccccc1)CSC2	i
CC1=C(C(=O)Nc2ccc(C)cn2)C(c2cccnc2)C2=C(CC(C)(C)CC2=O)N1 (stereo not drawn)	i
Cc1cc(-n2cccn2)ccc1CN1CCN(c2cc(=O)[nH]c(N)n2)CC1	40%*
c1ccc2c(c1)[nH]c1nc(SCCCN3CCOCC3)nnc12	i
SMILES	ST2 inh
Cc1cnc(C(=O)N2CC(=O)N(CCc3ccccc3)CC(OCc3cccc(F)c3)C2)[nH]1 (stereo not drawn)	i
COc1ccc(-c2nnc(N)o2)cc1	i
O=C(Nc1ccc(Br)cc1)c1cc(-c2ccc(Cl)cc2)on1	i
CCOC(=O)C1CCCN(C(=O)CCc2nc(-c3ccccc3F)no2)C1 (stereo not drawn)	i
O=[N+]([O-])c1cccc(C=Nc2ccc(F)cc2)c1O	i
COc1ccccc1C(=O)N/C(=C\c1ccc2c(c1)OCO2)C(=O)NCCO	i
Cc1ccc(NC(=O)c2cccc(F)c2)cc1[N+](=O)[O-]	i
Cc1nc(SCCNC(=O)c2cc(C3CC3)[nH]n2)n[nH]1	i
N=c1c2c(-c3ccccc3)c(-c3ccccc3)n(Cc3ccco3)c2ncn1Cc1ccco1	31%*
CCc1ccccc1Nc1ncnc2c1cnn2-c1ccccc1	i
Cc1ccc(N2C(=O)C3CC=CC(C)C3C2=O)cc1Cl (stereo not drawn)	i
CCOC(=O)c1c(NC(=O)c2cc(OC)cc(OC)c2)sc2c1CCCCC2	i
O=C(c1ccc(S(=O)(=O)N2CCCC2)cc1)N1CCN=C1SCc1ccccc1F	i
CCOC(=O)C1C(=O)C=C(c2ccc(OC)c(OC)c2)CC1c1cccs1 (stereo not drawn)	i
Cc1nc(CCNC(=O)c2ccccc2NCc2sccc2C)cc(=O)[nH]1	i
CCC(C)NC(=O)c1ccc(NC(=O)Cn2c(=O)oc3ccccc32)cc1 (stereo not drawn)	i
O=C(O)c1ccc2c(c1)C(=O)N(c1cccc(Cl)c1)C2=O	i
COc1cc(-c2ccc(NC(=O)c3ccco3)c(OC)c2)ccc1NC(=O)c1ccco1	31%*
Cn1nnnc1SCCNC(=O)c1cnc(-c2ccccc2)nc1	i
CN1CCCN(Cc2cccs2)CC1	i
CCC(=O)N1CCc2cc(S(=O)(=O)NC(C(=O)NCc3ccccn3)C(C)C)ccc21 (stereo not drawn)	i
Clc1cccc(-c2cn3ccsc3n2)c1	i
O=C(CSc1c[nH]c2ccccc12)Nc1ccc2c(c1)OCCO2	i
CC(=O)N1CCc2cc(N=Cc3cc([N+](=O)[O-])ccc3O)ccc21	i
C=CCN1C(=Nc2cccnc2)SCC1(O)c1ccc(C)cc1 (stereo not drawn)	59%*
COC(=O)c1cc(-c2cccc(OC)c2OC)no1	i
O=C(Nc1cccc(N2CCC(NC3CCCc4ccccc43)CC2)c1)c1ccncc1 (stereo not drawn)	i
